Tb PFK block: blocks T. brucei phosphofructokinase; O15648; T. brucei PFK, ADP-Glo luminescence; Potency, µM (top dose mostly 57.5 µM), without a hit: at the highest dose activity, negative = inhibition, usual class: inhibitors; hit rate 0.17% among 330,000;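 note: potency is the fitted concentration of half-maximal effect; 0% = uninhibited 1x PFK enzyme wells and -100% = no-enzyme wells; nearly all actives have a fitted effect of over 60% in size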
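ADP-Glo luminescence quantified ADP after 45 min at room temperature, with 1.25 nM T. brucei PFK, 0.1 mM ATP and 0.5 mM fructose-6-phosphate in pH 8.0 TEA buffer. qHTS titrations up to 57 µM; curves classified by quality.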
PGK inhibitor: blocks T. brucei phosphoglycerate kinase | P07378 | Potency, µM (highest dose often 57.5 µM), for inactives: at the highest dose activity change, negative = inhibition, actives largely listed as inhibitors | PGK/GAPDH coupled, Kinase-Glo luminescence, 60 min | AID 602233 | hit rate 0.043% among 380,000; note: potency is the fitted concentration of half-maximal effect; nearly all actives have a fitted effect of over 60% in size
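Recombinant glycosomal PGK reaction used 1,3-bisphosphoglycerate generated in-well by GAPDH (100nM final) in 100mM TEA pH 7.6, 5mM MgCl2, 0.01% Tween-20. After 60 minutes at room temperature, ATP was read by Kinase-Glo Plus luminescence end-point.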
TDP1 inh: inhibitors of human tyrosyl-DNA phosphodiesterase TDP1. recombinant TDP1, AlphaScreen DNA substrate cleavage. Potency, µM (highest dose often 130 µM), for the others: at the top dose activity change, negative = inhibition, hits mostly inhibitors. hit rate 0.28% among 350,000. AID 485290; note: potency is the fitted concentration of half-maximal effect; nearly all actives have a fitted effect of over 40% in size
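Enzyme-compound mixtures sat 15 min at room temperature, followed by a 5 min reaction with 15 nM final substrate and 10 min with AlphaScreen beads. Recombinant human Tdp1 was used at 1 nM final.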
APE1 inh-1: inhibitors of human APE1 endonuclease; P27695; hit rate 0.35% among 350,000; recombinant APE1, TAMRA/BHQ-2 abasic DNA cleavage fluorescence; Potency, µM (doses to about 65.8 µM), for inactives: at the highest dose activity change, negative = inhibition, actives largely listed as inhibitors; AID 2517;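 note: potency is the fitted concentration of half-maximal effect; plate controls were vehicle for no effect and reference inhibitor for full effect; nearly all actives have a fitted effect of over 55% in size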
Target sequence (P27695 whole entry, looked up): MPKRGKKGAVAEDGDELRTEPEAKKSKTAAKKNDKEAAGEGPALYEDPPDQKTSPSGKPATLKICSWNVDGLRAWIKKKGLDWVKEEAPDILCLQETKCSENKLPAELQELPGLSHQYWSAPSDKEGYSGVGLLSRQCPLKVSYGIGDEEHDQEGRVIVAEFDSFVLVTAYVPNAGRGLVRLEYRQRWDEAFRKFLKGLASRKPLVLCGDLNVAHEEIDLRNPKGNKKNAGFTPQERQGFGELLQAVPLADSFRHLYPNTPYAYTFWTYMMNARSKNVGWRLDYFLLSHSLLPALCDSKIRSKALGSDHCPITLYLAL
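Endonuclease cleavage of a quenched abasic-site DNA duplex (50 nM) by APE1 (0.75 nM) was tracked by TAMRA dequenching. Compounds were preincubated with enzyme 15 min at room temperature; data normalized to buffer-only and DMSO wells plus NSC13755 control.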
PI4K2A block: blocks human PI4K2A kinase activity; Q9BTU6; purified PI4K2A, ADP-Glo luminescence, 1 h; stronger effect = lower value; activity change, negative = inhibition, % at 76.9 µM; hit rate 0.13% among 420,000; AID 1346378; in the data active = activity change below about -50%; inconclusive = mostly about -30% to -49%;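 note: -100% = wells without enzyme as full effect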
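Compounds are screened against recombinant PI4K2A using PI as substrate and ATP, the latter dispensed at 300 microM. Reactions run one hour at ambient temperature before ADP-Glo detection; full inhibition defined by wells lacking enzyme.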
FEN1 inh: human FEN1 inhibition | P39748 | Recombinant FEN1 flap cleavage, fluorescence, 15 min | Potency, µM (highest dose often 114 µM), without a hit: top-dose activity change, negative = inhibition, usual class: inhibitors | hit rate 0.35% among 390,000; note: potency is the fitted concentration of half-maximal effect; nearly all actives have a fitted effect of over 65% in size
Target sequence (P39748 whole entry, looked up): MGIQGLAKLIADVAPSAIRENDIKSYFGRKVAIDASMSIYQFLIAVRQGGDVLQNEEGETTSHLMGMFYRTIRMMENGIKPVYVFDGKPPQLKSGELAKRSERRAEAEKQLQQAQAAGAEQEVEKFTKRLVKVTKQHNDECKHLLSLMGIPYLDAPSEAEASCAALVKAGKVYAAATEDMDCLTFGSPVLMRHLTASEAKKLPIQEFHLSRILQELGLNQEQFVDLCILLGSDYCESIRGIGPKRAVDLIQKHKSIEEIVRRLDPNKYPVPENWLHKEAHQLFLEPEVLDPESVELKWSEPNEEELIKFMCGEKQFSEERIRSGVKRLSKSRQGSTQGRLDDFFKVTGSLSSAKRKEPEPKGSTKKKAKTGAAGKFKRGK
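In this screen, 50 nM flap DNA substrate was added to 10 nM FEN1 pretreated with compound for 15 min at room temperature; cleavage was followed with reads at 0 and 15 min, and Hill fitting gave concentration–response parameters.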
APE1 dye cs: counter-screen for APE1 inhibitors: DNA dye displacement; shares compounds with APE1 inh-1; hit rate 7% among 480; DNA fluorescent dye displacement counterscreen, fluorescence; Potency, µM (doses to about 28.5 µM), without a hit: at the top dose activity change, negative = inhibition, usual class: inhibitors;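 note: loss of thiazole orange fluorescence as the dye is displaced from duplex DNA; potency is the fitted concentration of half-maximal effect; 0% = ThO with dsDNA and no compound and -100% = ThO without dsDNA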
EndoIV counter: counter-screen for APE1 inhibitors: inhibitors of E. coli endonuclease IV. shares compounds with APE1 inh-1. E. coli Endo IV, fluorogenic AP-site DNA cleavage. Potency, µM (highest dose often 27.1 µM), without a hit: at the top dose activity change, negative = inhibition, usual class: inhibitors. hit rate 4% among 560;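 note: potency is the fitted concentration of half-maximal effect; plate controls were uninhibited enzyme wells for no effect and no enzyme buffer wells for full effect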
APE1 inh-2: confirmation of inhibitors of human APE1 endonuclease; shares compounds with APE1 inh-1; AID 2572; Potency, µM (highest dose often 57.1 µM), for the others: top-dose activity change, negative = inhibition, most hits filed as inhibitors; hit rate 44% among 750; purified APE1, fluorogenic abasic-site DNA cleavage; note: potency is the fitted concentration of half-maximal effect; nearly all actives have a fitted effect of over 30% in size
APE1 FP: displaces DNA from human APE1 in FP assay; shares compounds with APE1 inh-1; APE1 binding to TAMRA-labelled double-stranded DNA, fluorescence polarization displacement; Potency, µM (highest dose often 28.5 µM), without a hit: at the highest dose activity, negative = inhibition, usual class: inhibitors; hit rate 7% among 480; note: potency is the fitted concentration of half-maximal effect
The depositor's hits bear a star; i = inactive; ? = inconclusive; nt = no result given; [ ] = dose if it differs, or a comment. A selection: hits, their analogues and other compounds. The true share with any hit is near 0.8%. Unless noted, calls come from the whole dose curve; as a rule, active = well fitted curve in the direction sought with a large enough effect; inconclusive = small, poorly fitted or top-dose-only effect, or another doubt; inactive = no such curve, though single readings can be large; an effect the other way counts as inactive or inconclusive. Unless noted, % is set by controls: 0 for no effect and ±100 for the full control effect.

SMILES	Tb PFK block	PGK inhibitor	TDP1 inh	APE1 inh-1	PI4K2A block	FEN1 inh	APE1 dye cs	EndoIV counter	APE1 inh-2	APE1 FP
COc1cccc2c(SCC(=O)N/N=C/c3ccc(O)c(O)c3)cc(C)nc12	?	?	?	8.9µM*	2	?	-26%	93%	5µM*	-7%
Cc1cc(C(=O)N/N=C/c2ccc(O)c(O)c2O)c(C)n1-c1ccccc1	?	-8%	0%	4.5µM*	-11	-29%	-10%	30%	?	-87%
CCNc1nc(NCC)n2c(SCC(=O)Nc3c(C)cccc3C)nnc2n1	?	-11%	nt	?	0	6%	nt	nt	nt	nt
O[C@@](CCN1CCCC1)(c1ccccc1)C1CCCCC1	nt	nt	14%[21 µM]	nt	nt	nt	nt	nt	nt	nt
Cc1cc(C(=O)O)ccc1-c1ccc(CO)o1	6%	6%	-3%	2%	-2	-2%	nt	nt	nt	nt
C[n+]1c(-c2ccccc2)cc2c(=Cc3ccc([N+](=O)[O-])cc3)c3ccccc3n21	nt	0%	nt	nt	?	-19%	nt	nt	nt	nt
OC(C1=C/C(=C\c2ccncc2)c2ccccc21)c1ccncc1 (configuration not stated)	nt	nt	nt	nt	nt	2%	nt	nt	nt	nt
O=C(O)C1Cc2ccccc2CN1C(=O)COc1ccc(Br)cc1 (configuration not stated)	0%	-13%	22µM*	-12%	4	0%	nt	nt	-15%	nt
CC1CCCCN1CCCOC(=O)c1ccc(OC2CCCCC2)cc1 (configuration not stated)	nt	nt	nt	nt	2	nt	nt	nt	nt	nt
Cc1ccc(N2NC(=O)/C(=C/c3ccc(-c4ccc(Cl)c(C(=O)O)c4)o3)C2=O)cc1C	-7%	-8%	nt	-10%	-15	-1%	nt	nt	nt	nt
CCOC(=O)C1CCN(c2nc3ccccc3nc2C(C#N)C(=O)NCCc2ccccc2)CC1 (configuration not stated)	9.5µM*	nt	6%	-2%	nt	nt	nt	nt	nt	nt
OC1(c2ccc(Cl)cc2)CCNCC1	nt	nt	nt	nt	0	nt	nt	nt	nt	nt
NS(=O)(=O)c1cc2c(cc1Cl)NCNS2(=O)=O	0%	7%	5%	-3%	4	16%	nt	-3%[57.1 µM]	-17%	nt
CCN(CC)Cc1cc(O)c(CN(CC)CC)cc1O	-14%	-26%	7.9µM*	6.3µM*	-24	?	nt	nt	?	nt
CN(C)[C@@H]1C(=O)C(C(N)=O)=C(O)[C@@]2(O)C(=O)C3=C(O)c4c(O)cccc4C[C@H]3C[C@@H]12	nt	nt	nt	nt	-3	nt	nt	nt	nt	nt
O=C(O)Cc1nnc(-c2cc3ccccc3[nH]2)s1	nt	nt	0%	nt	nt	nt	nt	nt	nt	nt
Fc1ccc(N2N=C(c3cccs3)CC2c2ccccc2)cc1 (configuration not stated)	3%	i	13µM*	4%	-1	-13%	nt	nt	-26%	nt
Cc1ccccc1N=C1NC(=O)/C(=C/c2cccn2-c2cccc(C(=O)O)c2)S1	-28%	?	?	18µM*	3	-15%	-4%	14%	11µM*	?
CC(=O)N(c1onc(C)c1C)S(=O)(=O)c1ccc(N)cc1	nt	nt	nt	nt	0	nt	nt	nt	nt	nt
Cc1cc(OCCOCC[N+](C)(C)Cc2ccccc2)ccc1C(C)(C)CC(C)(C)C	nt	nt	nt	nt	-2	nt	nt	nt	nt	nt
Cn1cc(C=O)c2cc(F)ccc21	-8%	4%	5%	27%	1	22%	nt	nt	nt	nt
CC1(CC(=O)N/N=C/c2ccc(-c3ccc(C(=O)O)cc3)o2)OCCO1	9%	5%	-5%	-7%	-4	7%	nt	nt	nt	nt
CCCCC1=CC2=C(c3ccco3)C(=O)C(C)(OC(=O)c3ccc(OC)cc3)C(=O)C2=CN1CCCCO (configuration not stated)	-5%	2%	-1%[12.3 µM]	-1%[12.4 µM]	-9	1%	nt	nt	nt	nt
Cc1ccc(NC(=O)CN2C(=O)S/C(=C\c3ccc(-c4cccc(C(=O)O)c4C)o3)C2=O)cc1	3%	nt	nt	?	nt	nt	nt	nt	40µM*	nt
Cc1ccc2c(c1)C1C=CCC1C(C(=O)O)N2 (configuration not stated)	-16%	nt	nt	16µM*	nt	nt	?	0%	14µM*	-26%
Oc1ccc(/C=N/n2c(-c3ccccc3)n[nH]c2=S)cc1Br	-9%	-8%	8%	21%	2	15%	nt	nt	nt	nt
Cc1cccc(C(=O)N=c2c(C#N)cc3c(=O)n4cccc(C)c4nc3n2Cc2ccco2)c1	2%	-3%	16µM*	?	?	-15%	nt	nt	-33%	nt
COC(=O)c1ccccc1O	nt	nt	0%	-4%	nt	nt	nt	nt	nt	nt
CCOC(=O)c1sc(=S)n(-c2ccc(C)cc2)c1N	-19%	7%	1%	6%	0	12%	nt	nt	nt	nt
O=[S+]([O-])(/C=C/c1nc(Nc2cc(F)cc(F)c2)c2ncn(CC(F)F)c2n1)c1ccccc1	nt	nt	0%	nt	nt	nt	nt	nt	nt	nt
